# Measurements taken from the supplement of paper PMC4466236.
# In all, about 33,000 sequences were measured (“E-score (dimensionless, -0.5 to 0.5)”: median about -0.058, highest 2% from about 0.35 on). Many of the other results were omitted from the sample, so the highest values are more common in it than they were.
# Tested on: MvaT
# Experiment: PBM 8-mer E-score (mean of HK and ME arrays) (E-score (dimensionless, -0.5 to 0.5)); higher = stronger relative binding preference
# Description: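 Protein binding microarray: GST-tagged full-length MvaT (P. aeruginosa PAO1) bound to two universal double-stranded 60-mer arrays (ME and HK), each with a constant 25-mer primer and a variable 35-mer region covering all 8-mers. The 8-mer E-score (rank-based, range -0.5 to 0.5, >0.45 = specific binding) is the mean of the two arrays.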
row,Sequence,PBM 8-mer E-score
1,TATTTCCA,0.312
2,AACATTAC,0.234
3,CTATCCAA,-0.0391
4,TACTTTAA,0.422
5,GAACATTC,-0.0126
6,AACCTCCC,-0.253
7,CTAATATC,0.299
8,AAAAATAA,0.403
9,AGTTCAGG,0.0672
10,AATATAAA,0.451
11,CTCACCAC,-0.026
12,ATACACTC,0.143
13,ACATTAAA,0.359
14,AGTTAACG,0.204
15,CGTCACCA,-0.18
16,CTAAATAG,0.102
17,CATATCAA,0.174
18,GTTAATAA,0.377
19,CCATATAG,0.084
20,GATAAATA,0.382
21,AGATCGCG,-0.153
22,AGGAATGG,-0.0828
23,CTGTATTC,0.0463
24,AACCATCA,-0.0905
25,ATTAAATG,0.373
26,GTGACCCA,-0.143

row,Sequence,PBM 8-mer E-score
1,GGTCCGAA,-0.0643
2,CCCACACC,0.0355
3,AAAATGAA,0.226
4,GACAGAAC,-0.0903
5,AATACAGC,0.247
6,AGTCATTA,0.14
7,GAATCGCC,-0.206
8,AACATAGT,0.25
9,CATACTAG,0.203
10,CAAAGGTA,-0.113
11,ACTTACAA,0.307
12,AAGCAGGT,0.0586
13,AATTACAG,0.268
14,ATTGGATG,0.131
15,ATGGGTAC,-0.0802
16,ATAATTTC,0.386
17,CCTTTTGA,-0.074
18,AATAATTC,0.344
19,CCCTACCC,-0.224
20,CTTACGCA,-0.158
21,AAATAATG,0.387
22,AGTTAAAA,0.37
23,GCCACACC,-0.0459
24,ACGGGGAT,-0.00987
25,CTTAATAA,0.385
26,AATTTCCC,0.207

row,Sequence,PBM 8-mer E-score
1,CATTACGA,0.0396
2,CCTGCGCC,-0.28
3,AAAGACGT,0.0386
4,GGACCCCA,-0.231
5,AAGACATG,0.0346
6,AGTAATGA,0.165
7,CCTTAAAA,0.0816
8,ATAACAAT,0.355
9,CACTTATA,0.326
10,ATAAAAAA,0.387
11,ATAACTAA,0.32
12,ACGTATAC,0.136
13,CGAGATCA,-0.0866
14,AAATTGTA,0.267
15,CCTTTGAG,-0.158
16,CTGCTGTC,-0.222
17,ATGTATTA,0.399
18,AATAAGTG,0.254
19,GATAAAGA,0.271
20,GCCTTGGA,-0.206
21,CTTGAACA,-0.0207
22,AGGAGAAC,-0.112
23,TCAAATAA,0.28
24,TCAAACGA,0.0344
25,CATATTTA,0.371
26,GACCGAAA,-0.0789

row,Sequence,PBM 8-mer E-score
1,ACTTATTC,0.229
2,AGTATATA,0.446
3,ACTTAATC,0.187
4,AGAAAGAC,0.00959
5,CATAAATA,0.358
6,GGATACGA,0.0766
7,GTTATTCA,0.236
8,ATATAAGG,0.31
9,GAAAATTA,0.304
10,TAAACTGA,0.205
11,AGTATTAG,0.27
12,TACATACA,0.301
13,ACATTACC,0.113
14,ACTATTAT,0.425
15,CCCCAAAA,-0.131
16,CAGTAGCA,0.0532
17,CTGTCCTA,-0.112
18,GCATTAAA,0.256
19,GACGTTGC,-0.0956
20,ATTAATTG,0.391
21,ACTTGGTA,-0.109
22,CCTAATAC,0.104
23,AAATACTC,0.207
24,ATTAACAC,0.328
25,ATTGCAAT,0.27
26,GAATCAAA,0.13

row,Sequence,PBM 8-mer E-score
1,CTTATAAG,0.394
2,GAAATAAA,0.405
3,ACTGCGAG,-0.0652
4,ATTTGTTC,0.206
5,TAAAATCA,0.198
6,CCTGATGC,-0.163
7,CCCATCGG,-0.267
8,AAATTACG,0.256
9,CTAATTCA,0.228
10,CAGCAAAC,0.014
11,GCGTGGAC,-0.192
12,AGATATAC,0.155
13,AAATAATC,0.301
14,GATTATGC,0.148
15,CATATTGA,0.264
16,AAAATCAA,0.18
17,CTTGCCCA,-0.191
18,ACCCGTTG,-0.195
19,CTTTTATA,0.31
20,CGGAGGGA,-0.311
21,CGTATAAA,0.209
22,CTTAACTA,0.305
23,GATTTGTA,0.205
24,ACCTAAGA,-0.0551
25,AAGTATAA,0.379
26,CCGGATAC,-0.146

row,Sequence,PBM 8-mer E-score
1,GCTATAAA,0.217
2,CACATTAG,0.162
3,AGTTTTAG,0.162
4,CTAATTTC,0.0429
5,ACAACAAG,0.138
6,AAGCACAG,-0.107
7,AACCAGGC,-0.183
8,GGTTGATA,0.124
9,CTCATATC,-0.0618
10,AAGCCGGA,-0.238
11,AGTTTAAA,0.378
12,GTATATAC,0.41
13,GAATATTA,0.4
14,CTTAAATA,0.337
15,GCGAATAC,0.0443
16,AATAAGTA,0.387
17,CTCGCCTA,0.0159
18,TGCTATAA,0.285
19,AAGAAATT,0.26
20,ATCCAGAA,0.0751
21,CCTTATAA,0.338
22,AATTAGTC,0.282
23,TCACGCAA,-0.124
24,AAGTGCGT,-0.0188
25,TATTATCA,0.404
26,AGACTAGA,0.16

row,Sequence,PBM 8-mer E-score
1,AGTAATAG,0.213
2,GTATACGA,0.184
3,AAAATAGT,0.228
4,AGAAGTTA,0.279
5,GACTTCAA,0.0947
6,AATTTATG,0.273
7,ACAGGAAC,-0.0162
8,ATAACCTA,0.182
9,AGAAATCA,-0.0327
10,AATTATAG,0.37
11,ATTTAATG,0.376
12,ACATATAT,0.47
13,CTTTAGAC,0.0841
14,CTCTCATA,0.00755
15,AAACATAA,0.371
16,ATATAGAT,0.35
17,CATAAATC,0.163
18,AATATTGT,0.355
19,GCAGGACC,-0.179
20,CAATAATC,0.19
21,AAAATATA,0.43
